These results are taken from PubChem BioAssay (NCATS).

Several values for one entry are separate records, joined by “and”; a condition that tells them apart may be missing. Equal values may be shown once. Values without a mark were called inactive. Results filed as inconclusive are left out. Where a call stands in place of a potency, no number is given. Activity calls are given as the source filed them. Calls come from the whole dose curve; as a rule, active = well fitted curve in the direction sought with a large enough effect; inconclusive = small, poorly fitted or top-dose-only effect, or another doubt; inactive = no such curve, though single readings can be large; an effect the other way counts as inactive or inconclusive.

Assay [1] can be described thus: Inducers of the Endoplasmic Reticulum Stress Response (ERSR) in human glioma: Validation (AID 504836). The method, boiled down: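 Stably transfected U87-MG glioma cells carrying a GRP78-based luciferase sensor; 16 h compound incubation. Luminescence end-point read 10 min after Bright-Glo addition at room temperature.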
The target in assay [2] is Ubiquitin carboxyl-terminal hydrolase 1 (Homo sapiens) (UniProt O94782). The experiment in a line: Inhibitors of USP1/UAF1: Pilot qHTS (AID 504865). Note: nearly all actives have a fitted effect of over 35% in size. Note: potency is the fitted concentration of half-maximal effect. The method, boiled down: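 Kinetic fluorescence assay: 1nM USP1/UAF1, 15 min compound preincubation, then 150nM Ub-Rho; 480/540 nm.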
Assay [3] can be described thus: qHTS for Inhibitors of ATXN expression: Validation of Cytotoxic Assay (AID 588349). In a few lines: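 Cytotoxicity counter-screen: ATP-based luminescent viability (CellTiter Glo) after 72 hr exposure of HEK293 cells to a compound titration at 37 degrees C.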
Assay [4] is described as follows: qHTS for Inhibitors of ATXN expression: Validation (AID 588378). Note: series mostly up to about 57 µM; nearly all actives have a fitted effect of over 75% in size. In a few lines: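 Validation of ATXN2 expression inhibitors uses a cell-based luciferase fusion reporter in HEK293 cells, with 24 h compound exposure and paired viability (fluorescence) and reporter (luminescence) end-point reads.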
The target in assay [5] is DNA dC->dU-editing enzyme APOBEC-3G (Homo sapiens) (UniProt Q9HC16). Kind of assay: qHTS for inhibitors of Vif-A3G interactions: Validation (AID 588379). In a few lines:
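Yellow fluorescence (Ex 488, Em 500-530) of Vif-coexpressing HeLa A3G-eYFP cells, scanned by Acumen cytometer, reports blocked A3G degradation. Cells plated at 700/well overnight at 37 deg C before compound addition, then a further overnight compound incubation at 37 deg C.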

Ubiquitin carboxyl-terminal hydrolase 1 (Homo sapiens), sequence (O94782 whole entry, looked up): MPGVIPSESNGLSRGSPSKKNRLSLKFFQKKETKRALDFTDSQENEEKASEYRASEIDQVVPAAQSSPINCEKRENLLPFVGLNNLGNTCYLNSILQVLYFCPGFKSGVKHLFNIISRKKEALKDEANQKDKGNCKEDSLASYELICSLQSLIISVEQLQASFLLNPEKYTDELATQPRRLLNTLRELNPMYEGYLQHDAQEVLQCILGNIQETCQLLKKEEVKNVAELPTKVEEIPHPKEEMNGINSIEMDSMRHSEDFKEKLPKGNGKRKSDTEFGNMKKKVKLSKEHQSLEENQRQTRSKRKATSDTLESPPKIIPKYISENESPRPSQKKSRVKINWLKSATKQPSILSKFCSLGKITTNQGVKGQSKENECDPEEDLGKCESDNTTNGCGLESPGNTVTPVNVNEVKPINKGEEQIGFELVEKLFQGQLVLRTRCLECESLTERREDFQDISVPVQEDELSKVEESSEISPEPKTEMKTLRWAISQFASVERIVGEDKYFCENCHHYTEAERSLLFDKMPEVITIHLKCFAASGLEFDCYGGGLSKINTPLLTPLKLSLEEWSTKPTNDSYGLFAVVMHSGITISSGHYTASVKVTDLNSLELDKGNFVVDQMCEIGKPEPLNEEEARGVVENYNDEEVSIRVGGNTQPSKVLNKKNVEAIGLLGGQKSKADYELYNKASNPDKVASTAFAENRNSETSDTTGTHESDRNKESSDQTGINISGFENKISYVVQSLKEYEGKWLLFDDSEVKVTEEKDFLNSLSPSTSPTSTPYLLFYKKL
DNA dC->dU-editing enzyme APOBEC-3G (Homo sapiens), sequence (Q9HC16 whole entry, looked up): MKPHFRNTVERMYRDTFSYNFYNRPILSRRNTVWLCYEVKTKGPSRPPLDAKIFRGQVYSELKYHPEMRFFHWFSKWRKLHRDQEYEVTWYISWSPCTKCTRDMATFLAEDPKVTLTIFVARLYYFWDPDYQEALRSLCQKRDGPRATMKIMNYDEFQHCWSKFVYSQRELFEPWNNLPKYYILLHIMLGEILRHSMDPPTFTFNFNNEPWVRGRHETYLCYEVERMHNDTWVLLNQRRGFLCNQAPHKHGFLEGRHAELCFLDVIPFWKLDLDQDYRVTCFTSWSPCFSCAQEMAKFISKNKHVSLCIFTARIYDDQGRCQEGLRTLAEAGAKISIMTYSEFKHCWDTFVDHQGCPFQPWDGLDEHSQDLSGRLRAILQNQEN

In the case of `COc1ccc2c(c[n+](C)c3c4cc5c(cc4ccc23)OCO5)c1OC`, the Potency entry in assay [1] and in assay [2] was “inactive” each time.

For the compound `CC(C)Oc1cccnc1N(C)C1CCN(Cc2ccccc2)CC1`, the Potency result in assay [1], in assay [2] and in assay [4] was “inactive” throughout. Further, in assay [3], the outcome was inactive.

Consider `CC(Cc1ccc(O)cc1)NCC(O)c1cc(O)cc(O)c1` (configuration not stated), for which the Potency entry in assay [1], in assay [2] and in assay [4] was “inactive” throughout. The result in assay [3] was inactive.

With `C[C@]12CCC3C(CC[C@H]4C[C@H](O)CC[C@]34C)C1CC[C@@H]2C(=O)CO` (some centres not stated), the Potency entry in assay [1], in assay [2] and in assay [4] was “inactive” throughout. Moreover, the call in assay [3] was inactive.

In the case of `NCCCC(N)(C(=O)O)C(F)F` (configuration not stated), in assay [1], the Potency entry was “inactive”.

As to `CCc1c(C)[nH]c2c1C(=O)C(CN1CCOCC1)CC2` (configuration not stated), in assay [1], the Potency entry was “inactive”.

Take `NC(CCP(=O)(O)O)C(=O)O` (configuration not stated): the Potency entry in assay [1], in assay [2] and in assay [4] was “inactive” each time. Moreover, the compound was classed as inactive in assay [3].

In the case of `CCn1cc(C(=O)O)c(=O)c2cc3c(cc21)OCO3`, in assay [1], the Potency entry was “inactive”.

For the compound `C[C@@H](N)C1CCC(C(=O)Nc2ccncc2)CC1` (some centres not stated), the Potency result in assay [1] is “inactive”.

On to `CS(=N)(=O)CC[C@H](N)C(=O)O` (some centres not stated), for which the Potency result in assay [1], in assay [2] and in assay [4] was “inactive” in each case. In assay [3], the compound was called inactive.

Take `COc1cc2c(cc1O)CC[C@@H]1[C@@H]2CC[C@]2(C)[C@@H](O)CC[C@@H]12`: the Potency result in assay [1] is “inactive”.

In the case of `C[N+](C)(C)CC(=O)O`, the Potency entry in assay [1] and in assay [2] was “inactive” in each case.

As for `c1ccc(C2(c3ccccc3)CC2C2=NCCN2)cc1` (configuration not stated), the Potency entry in assay [1] and in assay [2] was “inactive” each time. Also, the outcome in assay [3] was inactive.

For `CCCN1CCO[C@@H]2c3cc(O)ccc3OC[C@H]21`, the Potency entry in assay [1], in assay [2] and in assay [4] was “inactive” throughout. In addition, the result in assay [3] was inactive.

Take `CC(C)(Sc1ccc(CCN(CCCCC2CCCCC2)C(=O)NC2CCCCC2)cc1)C(=O)O`: in assay [1], the Potency entry is “inactive”.

Turning to `CC(C)C[C@H](NC(=O)[C@@H](O)[C@H](N)Cc1ccccc1)C(=O)O`, the Potency entry in assay [1] is “inactive”.

In the case of `CCN1CCc2nc(N)oc2CC1`, the Potency result in assay [1] was “inactive”.

For the compound `NC(N)=NOCCC(N)C(=O)O` (configuration not stated), the Potency entry in assay [1], in assay [2] and in assay [4] was “inactive” in each case. Moreover, the call in assay [3] was inactive.

Take `C[N+]1(C)C2CCC1CC(OC(=O)C(CO)c1ccccc1)C2` (configuration not stated): the Potency result in assay [1], in assay [2] and in assay [4] was “inactive” throughout. For the same compound, the compound was classed as inactive in assay [3].

Turning to `CS(=O)(=O)Nc1ccc([N+](=O)[O-])cc1Oc1ccccc1`, the Potency entry in assay [1] is “inactive”.

Turning to `O=C(O)CC[N+](=O)[O-]`, the Potency entry in assay [1], in assay [2] and in assay [4] was “inactive” each time. For the same compound, the result in assay [3] was inactive.

For `COc1cc(C(O)CN)ccc1O` (configuration not stated), the Potency result in assay [1], in assay [2] and in assay [4] was “inactive” throughout. Moreover, the call in assay [3] was inactive.

In the case of `CC[C@@H](C(N)=O)N1CCCC1=O`, the Potency result in assay [1], in assay [2] and in assay [4] was “inactive” in each case. Moreover, the result in assay [3] was inactive.

`CN1C(=O)CC[C@H]1c1cccnc1`: the Potency entry in assay [1] was “inactive”.

For the compound `CCN(CC)CCn1c(=O)c(Cc2ccc(OC)cc2)nc2ccccc21`, the Potency result in assay [1] is “inactive”.

As for `O=C(N[C@H]1CN2CCC1CC2)c1ccc(Cl)cc1`, the Potency entry in assay [1], in assay [2] and in assay [4] was “inactive” in each case. The call in assay [3] was inactive.

Consider `CC(C)NC(C)Cc1ccc(I)cc1` (configuration not stated), for which the Potency entry in assay [1] and in assay [2] was “inactive” throughout. In assay [3], the outcome was inactive.

For `CC(C)(C)NCC(O)c1ccc(O)c(CO)c1` (configuration not stated), the Potency result in assay [1] is “inactive”.

As to `Cc1nccc2c1[nH]c1ccccc12`, the Potency entry in assay [1], in assay [2] and in assay [4] was “inactive” each time. The compound was called inactive in assay [3] and in assay [5].

In the case of `CC(=O)[C@H]1CCC2C3CC[C@H]4C[C@H](O)CC[C@]4(C)C3CC[C@@]21C` (some centres not stated), the Potency result in assay [1], in assay [2] and in assay [4] was “inactive” each time. The compound was classed as inactive in assay [3].

As to `NC(CP(=O)(O)O)C(=O)O` (configuration not stated), the Potency entry in assay [1], in assay [2] and in assay [4] was “inactive” each time. Moreover, the call in assay [3] was inactive.

Turning to `C[N+]1(C)C2CC(OC(=O)[C@H](CO)c3ccccc3)CC1C1OC12` (some centres not stated), the Potency entry in assay [1] and in assay [4] was “inactive” each time.

Turning to `COC(=O)[C@@H](N)CCCN=C(N)N[N+](=O)[O-]`, the Potency result in assay [1], in assay [2] and in assay [4] was “inactive” each time. In addition, the compound was called inactive in assay [3] and in assay [5].

With `c1ccc(CCCN2CCN(CCOC(c3ccccc3)c3ccccc3)CC2)cc1`, the Potency entry in assay [1] and in assay [2] was “inactive” in each case. Besides, the outcome in assay [5] was inactive.

Regarding `C#CC1(O)CCC2C3CCC4=CC(=O)CCC4(C)C3CCC21C` (configuration not stated), the Potency in assay [2] was 50.1 µM (active).

For `CCCN(CCC)C1CCc2ccc(O)cc2C1` (configuration not stated), the Potency entry in assay [2] and in assay [4] was “inactive” throughout. Also, the outcome in assay [3] was inactive.

`CCCN(CCC)[C@@H]1CCc2ccc(O)cc2C1`: the Potency entry in assay [1], in assay [2] and in assay [4] was “inactive” each time. Besides, the compound was called inactive in assay [3] and in assay [5].

For `O=C(Cc1ccc(Cl)c(Cl)c1)N1CCCCC1CN1CCCC1` (configuration not stated), the Potency result in assay [2] was “inactive”.

Regarding `O=C(O)[C@@H]1CCN1`, the Potency result in assay [2] and in assay [4] was “inactive” each time. Further, the outcome in assay [3] was inactive.

For `COC(=O)c1cncn1C(C)c1ccccc1` (configuration not stated), the Potency result in assay [2] was “inactive”.

Regarding `CCCCCCCCCCCCCCCC[N+](C)(C)C`, the Potency in assay [2] was 22.4 µM (active) and 31.6 µM (active).

For the compound `C[C@@H]1O[C@H](C[N+](C)(C)C)C[C@H]1O`, the Potency entry in assay [2] and in assay [4] was “inactive” each time. Further, in assay [3], the outcome was inactive.

As to `CNCCc1ccc(O)c(O)c1`, the Potency entry in assay [2] is “inactive”.

Take `CC(=O)OCC1=C(C(=O)O)N2C(=O)[C@@H](N)[C@@H]2SC1`: in assay [2], the Potency result was “inactive”.

As for `C=CCN1CC[C@]23CCCCC2[C@H]1Cc1ccc(O)cc13` (some centres not stated), the Potency result in assay [1], in assay [2] and in assay [4] was “inactive” each time.

As for `O=C1C(I)=CC(=C(c2cc(I)c(O)c(I)c2)c2ccccc2C(=O)O)C=C1I`, in assay [2], the Potency was 25.1 µM (active).

`NC1CCc2cc(O)c(O)cc2C1` (configuration not stated): the Potency result in assay [2] and in assay [4] was “inactive” each time. Further, the compound was classed as inactive in assay [3].

Regarding `CN1C2CCC1CC(OC(=O)c1cc(Cl)cc(Cl)c1)C2` (configuration not stated), the Potency result in assay [2] was “inactive”. Also, the compound was called inactive in assay [3].
